# Data: PubChem BioAssay
# Experiment: Her2 expression decrease, cell viability multiplex – SKBR3 breast tumor cells, AlphaScreen, ATP viability, primary screen (AID 461);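 also: percent of carrier control wells set as 100% viability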
# Conditions: SKBR3 Her2 protein level, 18-24 h, measured here: SKBR3 viability, ATP luminescence, at 10 µM
row,SMILES,viability [%]
1,CC1CCc2nn(CC(=O)NCc3ccc4c(c3)OCO4)cc2C1 (centres undefined),86.5
2,CCC(C)(C(=O)NC1CCCC1)N(Cc1cccs1)C(C)=O (centres undefined),120
3,COc1ccc(CCNC(=O)c2cnn3ccccc23)c(OC)c1OC,92.5
4,CC1CCCN(S(=O)(=O)c2coc(C(N)=O)c2)C1 (centres undefined),87.5
5,Cn1c(C(=O)NCC2CCCO2)cc2c(=O)n(C)c3ccccc3c21 (centres undefined),95
6,O=C(Nc1cnn(Cc2ccc(Cl)cc2Cl)c1)c1noc2c1CCCC2,94.5
7,Clc1cccc(N2CCN(Cc3nc(-c4ccccc4)no3)CC2)c1,90.5
8,COC(=O)C1=C(C)NC(C)=C(C(=O)OC)C1C1CC=CCC1 (centres undefined),85
9,Cc1nnc(SCC(=O)NCc2ccccc2)s1,97.5
10,CC1=C(C(=O)Nc2ccc(F)cc2)C(c2cccc(C)c2)n2nc(CCCO)nc2N1 (centres undefined),87.5
11,CCOc1ccc(OCCCCN(C)C)cc1,89
12,CCCC(=O)C1=C(N(C)c2ccccc2)CC(C)(C)C(C(=O)OC)C1=O (centres undefined),95
13,CC1Cc2ccccc2N1C(=O)C12CCC(C)(C(=O)C1)C2(C)C (centres undefined),136
14,CC1CN(c2ccc(Oc3ccccc3)cc2)c2nc3c(c(=O)n(CC(N)=O)c(=O)n3C)n2C1 (centres undefined),107
15,COc1ccc(N2CCN(C(c3ccccc3)c3sc4nc(C)nn4c3O)CC2)cc1 (centres undefined),91.5
16,O=C(CCn1c(=O)oc2ccccc21)NCc1ccco1,106
17,COc1cccc(C2CC(c3ccc(C)cc3)n3nc(N)nc3N2)c1 (centres undefined),104
18,Cc1onc(-c2c(Cl)cccc2Cl)c1C(=O)NCC1CCCO1 (centres undefined),111
19,CC(=O)Nc1cccc(NC(=O)CSc2nn3c(=O)c(C)nnc3s2)c1,100
